# Reference: PubChem BioAssay (NCATS)
# Records with an inconclusive call do not appear. A call without a number means that no potency is given here. Active and inactive are the calls of the source. The call rests on the fitted dose curve; in most records, active means well fitted cell-killing curve with a large enough effect; inconclusive means small, poorly fitted or top-dose-only effect; inactive means no such curve, though single readings can be large or run the other way.
# Experiment: qHTS of pediatric cancer cell lines to identify multiple opportunities for drug repurposing: Primary screen for MG 63 (6-TG R) cells (AID 1347105); further: nearly all actives have a fitted effect of over 50% in size
# Settings: MG 63 (6-TG R) viability, CellTiter-Glo, 48 h; series mostly up to 46 µM
# Text: Drug repurposing or repositioning has been offered as a strategy for drug development in oncology programs. This approach has special potential for childhood cancers and other rare or orphan diseases, where the expected return on new drug development has been a disincentive to pharmaceuticals. […] In this project we exploit the poly-pharmacology of drugs to discover new indications via phenotypic screening of a panel of 19 well-characterized cell lines derived from solid tumors seen in children and adolescents. The goal is to identify approved drugs with previously unrecognized anticancer properties that has the potential to reveal new mechanisms and biological processes involved in carcinogenesis or drug resistance. We employed a titration-based paradigm (quantitative high-throughput screening or qHTS), where all compounds were tested at multiple concentrations for their effect on cell viability. Concentration-response curves (CRCs) were derived directly from the primary screen, and both potency and efficacy values were used to identify compounds with robust bioactivity profiles. We screened the NIH Chemical Genomics Center (NCGC) Pharmaceutical Collection (NPC) and Mechanism Interrogation Plate (MIPE) small molecule collections of approved and investigational compounds against these cell lines; and measured metabolically active cells after 48 hours of compound treatment as a proxy for cell viability. […] Assay Submitter: Nathalia J. Martinez, National Center for Advancing Translational Sciences, National Institutes of Health, Rockville, MD, USA; email: natalia.martinez@nih.gov Shen, M et al. Quantitative high-throughput phenotypic screening of pediatric cancer cell lines identifies multiple opportunities for drug repurposing. Oncotarget 2017 Dec 19;9(4):4758-4772. PMID 29435139.
# The cells were obtained from University of North Carolina (UNC), Pediatric Preclinical Testing Program (PPT), and Coriell Institute (CI). qHTS cell viability assay: Cells were assayed in growth media at a density of 500-1,000 cells/well. Five microliters of cells were dispensed into 1,536-well, white, solid-bottom, TC-treated plates (Greiner Bio One) using a multidrop dispenser and incubated at 37 degrees C, 5% CO2, under a humidified atmosphere for 5 hours. Twenty-three nanoliters of compounds and controls (neutral control DMSO or positive control bortezomib at final concentration of 2.3 µM) were subsequently transferred by Kalypsys pintool. For primary screens, the MIPE collection was tested at 11-point dilutions (final concentrations range from 0.78 nM to 46 µM) and the NPC collection at 8-point dilutions (final concentrations range from 0.59 nM to 46 µM). Compounds tested in follow-up screens were assayed at 11-point dilutions. Cells were incubated for 48 hours, followed by addition of 3 µL of CellTiter-Glo (Promega). After a 15 min incubation at room temperature, samples were analyzed for luminescence intensity using a ViewLux High-throughput CCD imager equipped with clear filters.
# Potency means the concentration at half of the fitted maximal effect.
Structure (SMILES),"activity change, negative = cytotoxic",Potency
CCN[C@@H]1C[C@H](N)[C@@H](OC2OC(CN)=CCC2N)[C@H](O)[C@H]1O[C@H]1OC[C@](C)(O)[C@H](NC)[C@H]1O (stereo not given in full),-16.5% [at 0.597 µM] (inactive),–
CCNC(=O)/C=C/c1cccc(Br)c1,–,inactive
NS(=O)(=O)c1cc(C(=O)O)cc(N2CCCC2)c1Oc1ccccc1,–,inactive
Cc1ncc(CO)c(C=O)c1O,–,inactive
NC(=S)N/N=C/c1cccnc1,–,inactive
CCN(CC)CCNC(=O)c1cc(Br)c(N)cc1OC,–,inactive
O=C(NC1CCN(CCc2c[nH]c3ccccc23)CC1)c1ccccc1,–,inactive
CC1CCc2c(N3CCC(O)CC3)c(F)cc3c(=O)c(C(=O)O)cn1c23 (stereo not given),–,inactive
CC(=O)O[C@]1(C(C)=O)CC[C@H]2[C@@H]3C=C(Cl)C4=CC(=O)CC[C@]4(C)[C@H]3CC[C@@]21C,–,inactive
Cc1nc(-c2ccc(Cl)cc2)oc1COC(C)(C)C(=O)O,–,inactive
O=C(O)P(=O)(O)O,–,inactive
O=C1C(O)=C(O)C(=O)C(O)=C1O,–,inactive
CCOC(=O)c1c(N)sc2c1CCN(Cc1ccccc1)C2,–,inactive
CN1CCN(c2c(F)cc3c(=O)c(C(=O)O)cn4c3c2SCC4)CC1,–,inactive
N=C(N)N1CCc2ccccc2C1,-18.3% [at 4.84 µM] (inactive),–
Cc1cc(C)cc(OCC2CNC(=O)O2)c1 (stereo not given),–,inactive
CC(=O)OC[C@H]1O[C@@H](n2ncc(=O)[nH]c2=O)[C@H](OC(C)=O)[C@@H]1OC(C)=O,–,inactive
CC(=O)Nc1ccc(OC(=O)c2ccccc2OC(C)=O)cc1,–,inactive
CCC1NC(=O)c2cc(S(N)(=O)=O)c(Cl)cc2N1 (stereo not given),–,inactive
CC(=C(CCOC(=O)C(C)C)SSC(CCOC(=O)C(C)C)=C(C)N(C=O)Cc1cnc(C)nc1N)N(C=O)Cc1cnc(C)nc1N,–,inactive

Structure (SMILES),"activity change, negative = cytotoxic",Potency
c1ccc(-c2nc[nH]c2-c2ccccc2)cc1,–,inactive
NS(=O)(=O)Cc1noc2ccccc12,–,inactive
C#C[C@]1(OC(C)=O)CC[C@H]2[C@@H]3CCC4=C/C(=N/O)CC[C@@H]4[C@H]3CC[C@@]21CC,–,inactive
FC1(F)C(F)(F)C(F)(F)C2(F)C(F)(F)C(F)(F)C(F)(F)C(F)(F)C2(F)C1(F)F (stereo not given),–,inactive
O=C1[C@H](CC[C@H](O)c2ccc(F)cc2)[C@@H](c2ccc(O)cc2)N1c1ccc(F)cc1,–,inactive
CCCN(CCC)S(=O)(=O)c1ccc(C(=O)O)cc1,–,inactive
CN(C)CCN1C(=O)c2ccccc2N(C)c2ccccc21,–,inactive
C#C[C@]1(O)CC[C@H]2[C@@H]3CCC4=Cc5oncc5C[C@]4(C)[C@H]3CC[C@@]21C,–,inactive
CCOC(=O)[C@H](CCc1ccccc1)N[C@@H](C)C(=O)N1[C@H](C(=O)O)C[C@@H]2CCC[C@@H]21,–,inactive
Oc1ccc(Cl)cc1Cc1cc(Cl)ccc1O,–,16.8 µM (active)
O=C(Nc1ccc([N+](=O)[O-])cc1)Nc1ccc([N+](=O)[O-])cc1,–,inactive
OCc1ccccn1,–,inactive
CCCCCCCCOc1ccc(C(=O)c2ccccc2)c(O)c1,–,inactive
CCCCC(CC)COC(=O)/C=C/c1ccc(OC)cc1 (stereo not given),–,inactive
CC(=O)OCC1=C(C(=O)O)N2C(=O)[C@@H](NC(=O)CSc3ccncc3)[C@H]2SC1,–,inactive
COc1ccc(C(=O)c2ccccc2O)c(O)c1,–,inactive
C=C1c2cccc(O)c2C(O)=C2C(=O)[C@]3(O)C(O)=C(C(N)=O)C(=O)[C@@H](N(C)C)[C@@H]3[C@@H](O)[C@H]12,–,inactive
CC1(C)OC[C@@H]2O[C@@]3(C(=O)O)OC(C)(C)O[C@H]3[C@@H]2O1,–,inactive
CCN(CC)CCNC(=O)COc1ccc(OC)cc1,–,inactive
CCCCCCCCCCCCCCC[C@H](O)[C@@H](N)CO,–,inactive
